Laboratory results as given in PubChem BioAssay (Tox21).
Several values for one entry are separate records, joined by “and”; a condition that tells them apart may be missing. Equal values may be shown once. Records with an inconclusive call do not appear. A structure can be active in one record and inactive in another. Activity calls are given as the source filed them. Unless noted, calls follow the shape of the dose curve; as a rule, active = well fitted curve in the direction sought with a large enough effect in the repeat runs; inconclusive = weak or mixed curves; inactive = no such curve, though single readings can be large; an effect the other way counts as inactive or inconclusive.

Columns and labels:
[1] = qHTS RealTime-Glo MT Cell Viability Assay in HEK293 cells - 0 hour (AID 1224880); also: top concentration of the series differs between compounds; nearly all actives have a fitted effect of over 45% in size
How it was run: (§1)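 HEK293 + NanoLuc + prosubstrate, 600 cells/well; 5 h, 37 C/5% CO2; compound 23 nL in DMSO by pintool; 37 C; luminescence read at 0, 8, 16, 24, 32 and 40 h time points.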

[2] = A CellTox Green Cytotoxicity Assay to monitor cytotoxicity in HEK293 cells - 32 hour (AID 1224881); also: nearly all actives have a fitted effect of over 40% in size; also: potency is read from the fitted curve at half-maximal effect
How it was run: (§2)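 Tox21 screen in HEK293: membrane-impermeant cyanine dye fluoresces on binding dead-cell DNA; compound pinned 5 h post-seeding, plates held at 37 C, signal read repeatedly through 40 h.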

[3] = A CellTox Green Cytotoxicity Assay to monitor cytotoxicity in HepG2 cells - 0 hour (AID 1224882); also: nearly all actives have a fitted effect of over 35% in size; also: potency is read from the fitted curve at half-maximal effect
How it was run: (§3)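 Measurements at 0, 8, 16, 24, 32 and 40 h of treatment captured CellTox Green fluorescence in HepG2 cells that had been co-plated with reagent and preincubated 5 h at 37 C/5% CO2.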

[4] = A CellTox Green Cytotoxicity Assay to monitor cytotoxicity in HepG2 cells - 32 hour (AID 1224883); also: nearly all actives have a fitted effect of over 50% in size; also: potency is read from the fitted curve at half-maximal effect
How it was run: as §3

[5] = A CellTox Green Cytotoxicity Assay to monitor cytotoxicity in HEK293 cells - 8 hour (AID 1224884); also: nearly all actives have a fitted effect of over 35% in size; also: potency is read from the fitted curve at half-maximal effect
How it was run: as §2

[6] = qHTS RealTime-Glo MT Cell Viability Assay in HepG2 cells - 16 hour (AID 1224885); also: nearly all actives have a fitted effect of over 50% in size; also: potency is read from the fitted curve at half-maximal effect
How it was run: (§4)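 Compound treatment began 5 h after plating HepG2 cells (600/well) with NanoLuc luciferase and prosubstrate. Plates stayed at 37 C for 40 h; luminescence was captured at six time points, 0 h through 40 h.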

[7] = qHTS RealTime-Glo MT Cell Viability Assay in HEK293 cells - 24 hour (AID 1224886); also: nearly all actives have a fitted effect of over 50% in size; also: potency is read from the fitted curve at half-maximal effect
How it was run: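 Quantitative high-throughput screen of the Tox21 10K library in HEK293: cells and RealTime-Glo reagents plated together, compound added at 5 h, luminescence monitored through 40 h at 37 C.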

[8] = qHTS RealTime-Glo MT Cell Viability Assay in HEK293 cells - 8 hour (AID 1224887); also: nearly all actives have a fitted effect of over 50% in size; also: potency is read from the fitted curve at half-maximal effect
How it was run: as §1

[9] = A CellTox Green Cytotoxicity Assay to monitor cytotoxicity in HEK293 cells - 16 hour (AID 1224888); also: nearly all actives have a fitted effect of over 35% in size
How it was run: as §2

[10] = qHTS RealTime-Glo MT Cell Viability Assay in HepG2 cells - 0 hour (AID 1224889); also: nearly all actives have a fitted effect of over 50% in size
How it was run: as §4

[11] = A CellTox Green Cytotoxicity Assay to monitor cytotoxicity in HepG2 cells - 8 hour (AID 1224890); also: nearly all actives have a fitted effect of over 45% in size; also: potency is read from the fitted curve at half-maximal effect
How it was run: as §3

[12] = qHTS assay to identify small molecule HDAC inhibitors (AID 1259364); also: potency is read from the fitted curve at half-maximal effect;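 also: wild-type HCT-116 cells with endogenous class I/II HDAC activity; nearly all actives have a fitted effect of over 45% in size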
How it was run: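 Screening used wild-type human colon HCT-116 cells incubated overnight, dosed with compounds for 2 hours, and assayed with a homogeneous luminogenic HDAC I/II reagent for 30 minutes at room temperature.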

[13] = qHTS assay to identify small molecule HDAC inhibitors - cell viability counter screen (AID 1259365)
How it was run: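 Cytotoxicity was gauged in wild-type HCT-116 cells after a brief 2hr treatment with DMSO-dissolved compounds at 37C and 5% CO2, using CellTiter-Glo luminescence developed for 30min at room temperature.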

[14] = qHTS assay to identify small molecule agonists of the sonic hedgehog signaling (Shh) pathway - cell viability counter screen (AID 1259366); also: nearly all actives have a fitted effect of over 50% in size; also: potency is read from the fitted curve at half-maximal effect
How it was run: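 Stable Gli1-Luc NIH/3T3 clone, 2,000 cells/well. Compound exposure 24hr at 37C. Read-out: CellTiter-Fluor fluorescence.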

[15] = qHTS assay to identify small molecule antagonists of the sonic hedgehog signaling (Shh) pathway - cell viability counter screen (AID 1259367); also: nearly all actives have a fitted effect of over 55% in size; also: potency is read from the fitted curve at half-maximal effect
How it was run: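 Tox21 library chemicals were tested on a Gli1-Luc NIH/3T3 clone (2,000 cells/well) stimulated by conditioned medium; viability was quantified as fluorescence from CellTiter-Fluor reagent added at 23 hr.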

[16] = qHTS assay to identify small molecule antagonists of the estrogen receptor alpha (ER-alpha) signaling pathway using the BG1 cell line in the presence of 0.1 nM 17-beta-estradiol - cell viability counter screen (AID 1259241); also: nearly all actives have a fitted effect of over 40% in size
How it was run: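 Viability in VM7Luc4E2 cells after 22 hr compound exposure under 0.1 nM 17beta-estradiol stimulation, by CellTiter-Fluor.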

[17] = qHTS assay to identify small molecule antagonists of the androgen receptor (AR) signaling pathway using the MDA cell line in the presence of 0.5 nM R1881 - cell viability counter screen (AID 1259242); also: nearly all actives have a fitted effect of over 45% in size; also: potency is read from the fitted curve at half-maximal effect
How it was run: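 Concentration-response screen of compounds for toxicity in MDA-kb2 reporter cells: 16 hr at 37C with 0.5 nM R1881, endpoint live-cell protease fluorescence measured in the reporter wells.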

[18] = target: Estrogen receptor (Homo sapiens) (UniProt P03372); test: qHTS assay to identify small molecule antagonists of the estrogen receptor alpha (ER-alpha) signaling pathway using the BG1 cell line in the presence of 0.1 nM 17-beta-estradiol (AID 1259244); also: nearly all actives have a fitted effect of over 50% in size
How it was run: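 Compounds were tested against 0.1 nM (final) 17beta-estradiol in VM7Luc4E2 cells, which express full-length ER-alpha and an ERE-luciferase reporter; luminescence was recorded following 22 h exposure.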

[19] = qHTS assay to identify small molecule phospholipidosis (PLD) inducers (AID 1259344; active = well fitted curve in the direction sought with a large enough effect; an effect the other way counts as inactive or inconclusive)
How it was run: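 Image-based: LipidTOX Red pit count/intensity per well and per cell; HepG2, 24 h compound at 37 C, PFA fixation, Hoechst counterstain.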

[20] = target: Androgen receptor (Homo sapiens) (UniProt P10275); test: qHTS assay to identify small molecule antagonists of the androgen receptor (AR) signaling pathway using the MDA cell line in the presence of 0.5 nM R1881 (AID 1259243); also: nearly all actives have a fitted effect of over 50% in size; also: potency is read from the fitted curve at half-maximal effect
How it was run: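 With R1881 held at 0.5 nM (final), compound effects on MMTV-luciferase expression in MDA-kb2 cells were scored by luminescence after a 16 hr, 37C incubation.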

Measured: Potency

Sequence of Androgen receptor (Homo sapiens) (P10275 whole entry, looked up): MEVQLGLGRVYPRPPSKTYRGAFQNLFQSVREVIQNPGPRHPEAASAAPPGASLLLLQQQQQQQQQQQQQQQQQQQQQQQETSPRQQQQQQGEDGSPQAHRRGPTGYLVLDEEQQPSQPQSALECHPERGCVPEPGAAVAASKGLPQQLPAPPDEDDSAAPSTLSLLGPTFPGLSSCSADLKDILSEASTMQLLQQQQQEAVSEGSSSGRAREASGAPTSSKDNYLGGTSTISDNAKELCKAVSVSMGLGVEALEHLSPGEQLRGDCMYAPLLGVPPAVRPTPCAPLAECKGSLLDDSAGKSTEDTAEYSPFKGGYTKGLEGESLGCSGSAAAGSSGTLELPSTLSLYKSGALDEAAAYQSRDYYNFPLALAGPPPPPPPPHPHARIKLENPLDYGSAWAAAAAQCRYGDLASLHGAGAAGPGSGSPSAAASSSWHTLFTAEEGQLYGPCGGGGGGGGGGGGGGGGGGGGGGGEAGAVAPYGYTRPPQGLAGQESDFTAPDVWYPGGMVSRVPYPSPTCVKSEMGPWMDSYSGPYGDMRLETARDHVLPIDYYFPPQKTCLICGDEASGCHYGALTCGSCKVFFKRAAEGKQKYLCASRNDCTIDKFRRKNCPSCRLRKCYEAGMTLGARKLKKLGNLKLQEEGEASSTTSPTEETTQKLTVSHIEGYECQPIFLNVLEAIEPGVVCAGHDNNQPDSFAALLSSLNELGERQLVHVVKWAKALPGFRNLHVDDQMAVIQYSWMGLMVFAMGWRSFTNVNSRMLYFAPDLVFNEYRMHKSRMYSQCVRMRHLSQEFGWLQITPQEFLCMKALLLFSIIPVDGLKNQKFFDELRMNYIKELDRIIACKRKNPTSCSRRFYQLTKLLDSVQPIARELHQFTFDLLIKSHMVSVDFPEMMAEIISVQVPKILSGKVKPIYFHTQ
Sequence of Estrogen receptor (Homo sapiens) (P03372 whole entry, looked up): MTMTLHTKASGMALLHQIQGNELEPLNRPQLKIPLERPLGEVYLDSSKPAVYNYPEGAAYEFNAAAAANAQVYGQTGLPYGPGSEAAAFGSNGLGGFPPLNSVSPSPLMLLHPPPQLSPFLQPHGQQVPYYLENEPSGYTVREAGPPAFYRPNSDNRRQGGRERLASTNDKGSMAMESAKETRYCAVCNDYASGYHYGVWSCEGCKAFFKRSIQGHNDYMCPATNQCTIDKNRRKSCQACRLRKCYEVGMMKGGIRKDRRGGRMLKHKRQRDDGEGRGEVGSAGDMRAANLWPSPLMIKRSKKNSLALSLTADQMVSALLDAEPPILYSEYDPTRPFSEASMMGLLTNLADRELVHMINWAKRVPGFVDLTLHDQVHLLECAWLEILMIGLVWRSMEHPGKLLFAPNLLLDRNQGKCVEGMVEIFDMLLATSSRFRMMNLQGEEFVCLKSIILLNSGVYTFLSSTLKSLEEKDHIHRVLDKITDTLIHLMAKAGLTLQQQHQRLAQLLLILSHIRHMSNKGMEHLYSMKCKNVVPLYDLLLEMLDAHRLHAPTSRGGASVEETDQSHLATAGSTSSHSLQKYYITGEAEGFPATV

O=C(O)/C=C\C(=O)O
not listed: [16] | [17] | [18] | [19] | [20]
inactive: all other assays above

CCCCC1C(=O)N(c2ccccc2)N(c2ccccc2)C1=O
not listed: [10] | [20]
inactive: all other assays above

Cc1cc(=O)n(-c2ccccc2)n1C
44.8 µM (active) and inactive: [2]
not listed: [9]
inactive: all other assays above

Nc1ccc(S(=O)(=O)Nc2nccs2)cc1
inactive and 43.6 µM (active): [2] | [3] | [4] | [11]
inactive and 49 µM (active): [5]
not listed: [9] | [20]
inactive: all other assays above

CCCCCCCCCCCCCCCC(=O)O
not listed: [18] | [20]
inactive: all other assays above

O=c1ccc2ccccc2o1
not listed: [20]
inactive: all other assays above

c1ccc2[nH]ccc2c1
9.53 µM (active) and inactive: [17]
2.39 µM (active) and inactive: [20]
15.2 µM (active) and inactive: [6]
3.83 µM (active) and inactive: [4]
2.41 µM (active) and inactive: [7]
6.81 µM (active) and inactive: [2]
not listed: [9] | [16] | [18]
inactive: all other assays above

O=C(O)c1cccnc1
not listed: [18] | [20]
inactive: all other assays above

CC(O)CN(CCN(CC(C)O)CC(C)O)CC(C)O (stereo not given)
not listed: [9] | [18] | [20]
inactive: all other assays above

O=C1NC(=O)c2ccccc21
not listed: [18] | [19] | [20]
inactive: all other assays above

COc1c2occc2cc2ccc(=O)oc12
inactive and 21.9 µM (active): [7] | [8]
not listed: [18] | [20]
inactive: all other assays above

O=C(O)CCCCCCCC(=O)O
not listed: [18] | [20]
inactive: all other assays above

Oc1ccc(/C=C/c2cc(O)cc(O)c2)cc1
active: [12] 1.95 µM and 1.22 µM and 2.98 µM | [14] 21.9 µM and 24.3 µM | [15] 30.9 µM and 27.3 µM
not listed: [4] | [7]
inactive: all other assays above

O=C(O)c1cccc([N+](=O)[O-])c1
not listed: [18] | [19] | [20]
inactive: all other assays above

NS(=O)(=O)c1cc(C(=O)O)c(NCc2ccco2)cc1Cl
19.6 µM (active) and inactive: [4]
not listed: [8] | [20]
inactive: all other assays above
